Reference: PubChem BioAssay (NCI)
The panel holds about 83,000 compounds, 20% with a hit somewhere; the sample as a whole holds those more often.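 In brief: 96-well plates, 48 h treatment, single concentration, percent growth endpoint.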 Active and inactive are the calls of the source. How the source made its calls: active means growth percent below 10; inactive means the rest.

Experiments:
Assay in all cases: NCI-60 one-dose screen, 48 h (100 = growth as untreated, 0 = no growth, -100 = all killed)
Conditions in all cases: 10 µM unless noted
HCT-15 colon = tested on: HCT-15 colon
HT29 colon = tested on: HT29 colon
SNB-75 CNS = tested on: SNB-75 CNS
SNB-19 CNS = tested on: SNB-19 CNS
U251 CNS = tested on: U251 CNS
PC-3 prostate = tested on: PC-3 prostate
SK-MEL-5 melanoma = tested on: SK-MEL-5 melanoma
UACC-62 melanoma = tested on: UACC-62 melanoma
LOX IMVI melanoma = tested on: LOX IMVI melanoma
SK-MEL-28 melanoma = tested on: SK-MEL-28 melanoma

Measured: growth

COC(c1ccccc1)C(Br)C(=O)c1ccccc1 (stereo not given)
inactive: HCT-15 colon 90.7% | HT29 colon 106% | SNB-75 CNS 86.5% | SNB-19 CNS 96.3% | U251 CNS 95.1% | PC-3 prostate 91.3% | SK-MEL-5 melanoma 94.1% | UACC-62 melanoma 84.9% | LOX IMVI melanoma 97.8% | SK-MEL-28 melanoma 102%

CC(C)OC(=O)c1ccc2n1CCCc1cnc(Nc3ccccc3)nc1-2
inactive: HCT-15 colon 43.7% | HT29 colon 72.5% | SNB-75 CNS 98.6% | SNB-19 CNS 89% | U251 CNS 76.4% | PC-3 prostate 75.7% | SK-MEL-5 melanoma 61.1% | UACC-62 melanoma 64.7% | LOX IMVI melanoma 78.7% | SK-MEL-28 melanoma 92.9%

S=C(N/N=C/c1cc(Cl)cc(Cl)c1)NC12CC3CC(CC(C3)C1)C2
inactive: HCT-15 colon 84.9% | HT29 colon 49.9% | SNB-75 CNS 45.6% | SNB-19 CNS 93.6% | U251 CNS 40.6% | PC-3 prostate 75.5% | SK-MEL-5 melanoma 97% | UACC-62 melanoma 89.5% | LOX IMVI melanoma 45.1% | SK-MEL-28 melanoma 90.9%

COc1ccc(-c2cc(C#N)c(NNC(C)=O)[nH]2)cc1
inactive: HCT-15 colon 117% | HT29 colon 105% | SNB-75 CNS 119% | SNB-19 CNS 125% | U251 CNS 102% | PC-3 prostate 115% | SK-MEL-5 melanoma 105% | UACC-62 melanoma 103% | LOX IMVI melanoma 103% | SK-MEL-28 melanoma 115%

CC1C(=O)CCCC1=O
inactive: HCT-15 colon 96.6% | HT29 colon 94% | SNB-75 CNS 90.9% | SNB-19 CNS 106% | U251 CNS 108% | PC-3 prostate 108% | SK-MEL-5 melanoma 106% | UACC-62 melanoma 103% | LOX IMVI melanoma 106% | SK-MEL-28 melanoma 105%

O=C(Oc1ccccc1)c1ccccc1Cl
inactive: HCT-15 colon 98% | HT29 colon 118% | SNB-75 CNS 89.6% | SNB-19 CNS 104% | U251 CNS 98.5% | PC-3 prostate 95% | SK-MEL-5 melanoma 104% | UACC-62 melanoma 107% | LOX IMVI melanoma 107% | SK-MEL-28 melanoma 107%

NCCCOc1cc2ccccc2cc1C(=O)Nc1ccc(Cl)cc1OC(=O)c1cc2ccccc2cc1OCCCN
active: HCT-15 colon -82.2% | HT29 colon -94.9% | SNB-75 CNS -86.5% | SNB-19 CNS -61.5% | U251 CNS -93.6% | PC-3 prostate -93% | SK-MEL-5 melanoma -96.1% | UACC-62 melanoma -71.1% | LOX IMVI melanoma -86.7% | SK-MEL-28 melanoma -89.3%

Cc1ccc(S(=O)(=O)Nc2cccc(Cn3c(=O)[nH]c4ccc(Oc5ncccn5)cc4c3=O)c2)cc1
inactive: HCT-15 colon 91% | HT29 colon 65.1% | SNB-75 CNS 78.9% | SNB-19 CNS 57.4% | U251 CNS 79.1% | PC-3 prostate 52% | SK-MEL-5 melanoma 53.8% | UACC-62 melanoma 34.7% | LOX IMVI melanoma 64.5% | SK-MEL-28 melanoma 66.7%

C=CCNCCC#N
inactive: HCT-15 colon 99.9% | HT29 colon 105% | SNB-75 CNS 79.1% | SNB-19 CNS 102% | U251 CNS 107% | PC-3 prostate 98.5% | SK-MEL-5 melanoma 99.1% | UACC-62 melanoma 109% | LOX IMVI melanoma 59.5% | SK-MEL-28 melanoma 106%

CCC(C)[C@H](NC(=O)Nc1cc(C(F)(F)F)cc(C(F)(F)F)c1)C(=O)N[C@@H](Cc1cn(C)cn1)C(=O)OC (stereo not given in full)
active: HCT-15 colon -83.2% [100 µM] | HT29 colon -83.6% [100 µM] | SNB-75 CNS -100% [100 µM] | SNB-19 CNS -98.5% [100 µM] | U251 CNS -98% [100 µM] | PC-3 prostate -93.7% [100 µM] | SK-MEL-5 melanoma -97.9% [100 µM] | UACC-62 melanoma -98.8% [100 µM] | LOX IMVI melanoma -81.2% [100 µM] | SK-MEL-28 melanoma -95.3% [100 µM]

Cc1ccc(NCc2cn(-c3ccc(C(=O)O)cc3)nc2-c2ccc(C(=O)O)cc2)cc1
inactive: HCT-15 colon 110% | HT29 colon 97.4% | SNB-75 CNS 96.7% | SNB-19 CNS 104% | U251 CNS 97.1% | PC-3 prostate 106% | SK-MEL-5 melanoma 108% | UACC-62 melanoma 103% | LOX IMVI melanoma 94.6% | SK-MEL-28 melanoma 112%

COC(=O)[C@H](Cc1cn(C)cn1)NC(=O)[C@H](Cc1c[nH]c2ccccc12)NC(=O)Nc1cc(C(F)(F)F)cc(C(F)(F)F)c1
inactive: HCT-15 colon 27.7% [100 µM]
active: HT29 colon -84.2% [100 µM] | SNB-75 CNS -85.5% [100 µM] | SNB-19 CNS -91% [100 µM] | U251 CNS -89.5% [100 µM] | PC-3 prostate -89.4% [100 µM] | SK-MEL-5 melanoma -51.3% [100 µM] | UACC-62 melanoma -92.9% [100 µM] | LOX IMVI melanoma -83.5% [100 µM] | SK-MEL-28 melanoma -80.3% [100 µM]

CCCCCCCCC1OC1CCCCCCCC(=O)O (stereo not given)
inactive: HCT-15 colon 96.6% | HT29 colon 118% | SNB-75 CNS 92.9% | SNB-19 CNS 101% | U251 CNS 91.3% | PC-3 prostate 89.9% | SK-MEL-5 melanoma 98% | UACC-62 melanoma 88.5% | LOX IMVI melanoma 109% | SK-MEL-28 melanoma 110%

CCCCCCCCCCCCCCCCCC1=NCCN1CCNC(C)=O
active: LOX IMVI melanoma -14.6%
inactive: HCT-15 colon 74.6% | HT29 colon 57.3% | SNB-75 CNS 83.5% | SNB-19 CNS 101% | U251 CNS 79.1% | PC-3 prostate 80.3% | SK-MEL-5 melanoma 102% | UACC-62 melanoma 107% | SK-MEL-28 melanoma 98.1%

N#Cc1c2cccnc2c2nnc3cc(Cl)c(Cl)cc3n12
active: HCT-15 colon 1.83% | HT29 colon -50.6% | SNB-75 CNS -6.13%
inactive: SNB-19 CNS 63.1% | U251 CNS 26.2% | PC-3 prostate 18.4% | SK-MEL-5 melanoma 86.1% | UACC-62 melanoma 52.5% | LOX IMVI melanoma 21.9% | SK-MEL-28 melanoma 17.6%

O=C(CCl)NC1c2ccccc2Oc2ccccc21
active: LOX IMVI melanoma -1.57%
inactive: HCT-15 colon 50.8% | HT29 colon 80.5% | SNB-75 CNS 74.5% | SNB-19 CNS 94.3% | U251 CNS 47.7% | PC-3 prostate 80.7% | SK-MEL-5 melanoma 73.8% | UACC-62 melanoma 68.1% | SK-MEL-28 melanoma 92%

CCn1cnc(C[C@H](NC(=O)[C@@H](NC(=O)Nc2cc(C(F)(F)F)cc(C(F)(F)F)c2)C(C)C)C(=O)OC)c1
active: HCT-15 colon -78.6% [100 µM] | HT29 colon -81% [100 µM] | SNB-75 CNS -100% [100 µM] | SNB-19 CNS -90.8% [100 µM] | U251 CNS -94.3% [100 µM] | PC-3 prostate -91.8% [100 µM] | SK-MEL-5 melanoma -98% [100 µM] | UACC-62 melanoma -94.6% [100 µM] | LOX IMVI melanoma -86% [100 µM] | SK-MEL-28 melanoma -96% [100 µM]

CC(C)CSc1nc(-c2ccc(F)cc2)c(C#N)c(N2CCCCC2)n1
inactive: HCT-15 colon 92.2% | HT29 colon 87.6% | SNB-75 CNS 100% | SNB-19 CNS 104% | U251 CNS 93% | PC-3 prostate 82% | SK-MEL-5 melanoma 94.3% | UACC-62 melanoma 82.1% | LOX IMVI melanoma 92.9% | SK-MEL-28 melanoma 94.3%

O=C(NCCNCCO)c1cc([N+](=O)[O-])cc([N+](=O)[O-])c1O
inactive: HCT-15 colon 106% | HT29 colon 104% | SNB-75 CNS 102% | SNB-19 CNS 102% | U251 CNS 99.3% | PC-3 prostate 99.7% | SK-MEL-5 melanoma 103% | UACC-62 melanoma 101% | LOX IMVI melanoma 99.1% | SK-MEL-28 melanoma 106%

Cc1sc(NC(=O)c2ccc(C(C)(C)C)cc2)c(C(=O)O)c1C
inactive: HCT-15 colon 45.9% | HT29 colon 82% | SNB-75 CNS 85.5% | SNB-19 CNS 51% | U251 CNS 17% | PC-3 prostate 53.7% | SK-MEL-5 melanoma 73.3% | UACC-62 melanoma 98.4% | LOX IMVI melanoma 68.9% | SK-MEL-28 melanoma 110%

CCCCN(CCCC)c1ccc(C(=O)O)cc1
inactive: HCT-15 colon 97.3% | HT29 colon 108% | SNB-75 CNS 83.2% | SNB-19 CNS 84.8% | U251 CNS 100% | PC-3 prostate 102% | SK-MEL-5 melanoma 100% | UACC-62 melanoma 103% | LOX IMVI melanoma 99.4% | SK-MEL-28 melanoma 107%

COC(=O)c1ccc2[nH]c(O)c(C(=Nc3ccc(N(C)C(=O)CN4CCN(C)CC4)cc3)c3ccc([N+](=O)[O-])cc3)c2c1
inactive: HCT-15 colon 73% | HT29 colon 38% | SNB-75 CNS 54.7% | SNB-19 CNS 80.1% | U251 CNS 42.6% | PC-3 prostate 35.1% | SK-MEL-5 melanoma 49.4% | UACC-62 melanoma 52.7% | LOX IMVI melanoma 46.2% | SK-MEL-28 melanoma 64.9%

c1cc(C2CCCCC2)ccc1OCCCCCCN1CCNCC1
inactive: SNB-75 CNS 31.2% | SNB-19 CNS 57.6% | PC-3 prostate 27.5% | SK-MEL-5 melanoma 34.4% | UACC-62 melanoma 70.3% | SK-MEL-28 melanoma 60.1%
active: HCT-15 colon -64.5% | HT29 colon 4.38% | U251 CNS -8.72% | LOX IMVI melanoma -90.5%

O=CN/N=C/c1ccc(Cl)c([N+](=O)[O-])c1
inactive: HCT-15 colon 47.3% | SNB-75 CNS 62.2% | SNB-19 CNS 32.5% | U251 CNS 11.9% | SK-MEL-5 melanoma 14.2% | UACC-62 melanoma 18% | LOX IMVI melanoma 17% | SK-MEL-28 melanoma 43%
active: HT29 colon 6.89% | PC-3 prostate 1.87%

CC[C@H](Nc1ncnc2nc[nH]c12)c1nc2cccc(NCc3ccc(C(=O)NO)nc3)c2c(=O)n1-c1ccccc1
inactive: HCT-15 colon 97.1% | HT29 colon 66.6% | SNB-19 CNS 26% | U251 CNS 23.6% | PC-3 prostate 23% | SK-MEL-5 melanoma 80.2% | UACC-62 melanoma 20.5% | LOX IMVI melanoma 23.1% | SK-MEL-28 melanoma 57.6%
active: SNB-75 CNS 5.43%

C/C(=N\Nc1cccc(Cl)n1)c1ccccn1
active: SK-MEL-5 melanoma -51.6% | UACC-62 melanoma -24.1% | LOX IMVI melanoma 0.322%
inactive: HCT-15 colon 23.5% | HT29 colon 26.2% | SNB-75 CNS 36.6% | SNB-19 CNS 23.1% | U251 CNS 14.5% | PC-3 prostate 29.3% | SK-MEL-28 melanoma 14.2%

C/C(CCC(=O)O)=N/Nc1ccc([N+](=O)[O-])cc1
inactive: HCT-15 colon 34.5% | HT29 colon 86.1% | SNB-75 CNS 101% | SNB-19 CNS 94.4% | U251 CNS 75.7% | PC-3 prostate 65.1% | SK-MEL-5 melanoma 46.3% | UACC-62 melanoma 23% | LOX IMVI melanoma 23.9% | SK-MEL-28 melanoma 104%
